A selection: hits, their analogues and other compounds. The true share with any hit is near 7.1%.
ELG1 DNA repair – ELG1-dependent DNA repair inhibition; HEK293T ELG1-luciferase reporter, luminescence, 16 h; DNA damage induced by 5-fluorouridine; Potency, µM (series often up to 46.1 µM), inactives show at the top dose activity change, negative = inhibition, hits mostly inhibitors; actives 2.3% (n = 330,000); AID 504467; further: on the % scale 0 is the no-effect control and ±100 the full control effect; nearly all actives have a fitted effect of over 55% in size
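DMSO vehicle served as the neutral condition. Each well held 2,000 cells given 5-fluorouridine plus compound; after 16 hr at 37 °C/5% CO2, ONE-Glo was added and luciferase measured 30 min later.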
ELG1 genotox – inducers of genotoxicity in HEK293T ELG1-luciferase cells | Potency, µM (titrated, usually from 46 µM), for the others: at the top dose activity change, positive = activation, most hits filed as activators | AID 504466 | actives 1.3% (n = 330,000) | HEK293T ELG1-luciferase reporter, luminescence, 16 h; further: % of control where 0% means no effect; nearly all actives have a fitted effect of over 60% in size
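HEK293T cells expressing luciferase-tagged ELG1 were treated with compound or DMSO for 16 hr at 37°C. Luciferase activity was then read after 30 min with ONE-Glo at room temperature; rising signal flags genetic stress.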
SW480 rerep – DNA re-replication induction in SW480 cells. SW480 DNA re-replication, Hoechst DNA content imaging, 48 h. Potency, µM (titrated, usually from 46.1 µM), without a hit: top-dose re-replication activation, usual class: activators. actives 1.8% (n = 340,000). AID 624297; further: % of control where 0% means no effect; nearly all actives have a fitted effect of over 55% in size
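Compounds, transferred as 23 nL by pin tool, were incubated with cells for 48 hr; DNA content per nucleus was then quantified by Hoechst staining and fluorescence plate imaging.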
MCF10A rerep – induces DNA re-replication in MCF 10a normal breast cells; MCF 10A DNA re-replication, Hoechst nuclear intensity, 48 h; Potency, µM (top dose mostly 46.1 µM), for the others: at the highest dose activity, positive = re-replication, actives largely listed as activators; actives 2.9% (n = 350,000); AID 624296; further: % of control where 0% means no effect; nearly all actives have a fitted effect of over 50% in size
p53 reactivator – restores transcriptional activity of mutant p53; H1299 p53-A138V BP100-luciferase reporter, luminescence, 24 h; Potency, µM (series often up to 92.2 µM), for the others: at the highest dose activity change, positive = activation, most hits filed as activators; actives 0.063% (n = 320,000); further: % of control where 0% means no effect; nearly all actives have a fitted effect of over 45% in size
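H1299 (p53-null), stable ts p53-A138V + BP100-Luc; 1000 cells/well, Opti-MEM/10% FBS; cpd 4 pt, 1:5; 24 h, 37 deg C, 5% CO2; detection reagent 10 min RT; luminescence.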
A-T KAP1 phos – potential ataxia-telangiectasia treatment | F2112 A-T fibroblasts, KAP-1 phosphorylation AlphaLISA; neocarzinostatin DNA damage 30 min before lysis | Potency, µM (series often up to 57.5 µM), inactives show at the top dose activation, actives largely listed as activators | actives 0.19% (n = 320,000) | AID 485349; further: % of control where 0% means no effect; nearly all actives have a fitted effect of over 45% in size
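hTERT-immortalized A-T patient fibroblasts (F2112), 500 cells/well in OPTI-MEM, 1% FBS, got compounds for 60 min, then NCS for 30 min at 37C. Lysates were then assayed for phospho-KAP-1 by AlphaLISA (anti-pKAP1 donor, anti-KAP1 acceptor beads), 6 hr at 25C.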
* = called active by the depositor; u = inconclusive; x = no result shown; [ ] = dose if it differs, or a comment. The call rests on the fitted dose curve; in most records, active means well fitted curve in the direction sought with a large enough effect; inconclusive means small, poorly fitted or top-dose-only effect, or another doubt; inactive means no such curve, though single readings can be large; an effect the other way counts as inactive or inconclusive. Potency means the concentration at half of the fitted maximal effect.

SMILES	ELG1 DNA repair	ELG1 genotox	SW480 rerep	MCF10A rerep	p53 reactivator	A-T KAP1 phos
O=C(/C=C/c1ccccc1)Nn1cnc2ccccc2c1=O	15%	4%	-2%	21%	u	-2%
CN(C)CCCN(Cc1cc2cc3c(cc2[nH]c1=O)OCO3)C(=S)Nc1ccccc1	-17%	-2%	-3%	3%	-1%	1%
CCN(CC(=O)Nc1c(F)cccc1F)C(=O)C1CCCN(C(=O)c2ccc(Cl)cc2)C1 (configuration not stated)	8%	3%	-5%	-2%	-1%	-8%
C/C=C\C[C@H](C)[C@H](O)[C@H]1C(=O)N[C@@H](CC)C(=O)N(C)CC(=O)N(C)[C@@H](CC(C)C)C(=O)N[C@@H](C(C)C)C(=O)N(C)[C@@H](CC(C)C)C(=O)N[C@@H](C)C(=O)N[C@@H](C)C(=O)N(C)[C@@H](CC(C)C)C(=O)N(C)[C@@H](CC(C)C)C(=O)N(C)[C@@H](C(C)C)C(=O)N1C	x	x	x	16%	x	x
COCCCNC(=S)N1CCCN(c2nc3c(C)c(C)ccc3cc2C#N)CC1	2%	2%	6%	-4%	-2%	4%
CC(=O)N[C@H](C(=O)N[C@@H](C)C(=O)N[C@H](C#N)CC(=O)O)C(C)C	x	x	x	x	x	17%
COc1cc(/C=C/c2nc3ccccc3s2)cc(OC)c1O	u	18µM*	3%	u	u	0%
COc1ccc(CNC(=O)C2CCCN2C)cc1OC (configuration not stated)	-2%	0%	0%	-5%	2%	10%
CC(=O)OC1CC(C)N(C(=O)c2ccccc2)c2ccc(C)cc21 (configuration not stated)	0%	21µM*	0%	9%	4%	0%
CC1(C)Cc2ccccc2-c2nnc(SCc3ccccc3)n21	16%	-3%	-4%	-4%	14%	-5%
O=C(c1ccccc1)c1ccc(Sc2ccc([N+](=O)[O-])cc2)cc1	12µM*	-4%	-9%	9%	6%	23%
Cn1c(=O)c(C(=O)COC(=O)c2cc(-c3ccco3)nc3ccccc23)c(N)n(Cc2ccccc2)c1=O	u	1%	u	23µM*	0%	-4%
Cc1cc(C)cc(-n2ncc3c2CCCC3NC(=O)c2ccccc2N2CCOCC2)c1 (configuration not stated)	-19%	-1%	21µM*	u	5%	8%
CC1=C(C#N)c2nc(N)c(C#N)c(C)c2/C1=C\c1ccc(-c2ccccc2C(=O)O)o1	8.2µM*	-15%	-4%	-4%	4%	-7%
CCc1ccc(S(=O)(=O)ON2C(=O)c3ccccc3C2=O)cc1	u	6%	u	18µM*	2%	5%
COc1ccc(Nc2nc(-c3ccccc3)nc3ccccc23)cc1S(=O)(=O)N1CCOCC1	8.2µM*	-14%	1%	u	-1%	-1%
O=C(NC12CC3CC(CC(C3)C1)C2)c1ccccc1O	u	-7%	2%	8.2µM*	17%	u
CCOC(=O)C(CCc1ccccc1)NC(C)C(=O)N1Cc2ccccc2CC1C(=O)O (configuration not stated)	x	x	-12%	-2%	x	x
CCc1cccc(NC(=O)CN(c2ccc(C)cc2)S(=O)(=O)c2c(C)noc2C)c1	-1%	-7%	-37%	12µM*	14%	-5%
O=S(=O)(c1ccc(SCCO)nc1)N1CCOCC1	u	1%	-5%	-1%	9%	-14%
Nc1ccn([C@@H]2O[C@H](CO)[C@H](O)C2(F)F)c(=O)n1	x	x	u	7%	x	x
CCOc1cc([N+](=O)[O-])cc2c1C(=O)Nc1ccccc1O2	7.3µM*	0%	13%	-4%	0%	0%
CCOCCCNc1ncnc2c1[nH]c1ccccc12	15µM*	-1%	3%	4%	-25%	1%
CC1CCCN(C(=O)CN2C(=O)NC(C)(c3ccc4ccccc4c3)C2=O)C1 (configuration not stated)	0%	1%	-2%	-27%	-10%	13%
Cc1ccc2nc(NNC(=O)c3ccc4c(c3)OCCO4)sc2c1	12%	1%	2%	9%	5%	3%
SMILES	ELG1 DNA repair	ELG1 genotox	SW480 rerep	MCF10A rerep	p53 reactivator	A-T KAP1 phos
Cc1ccc(C(CNC(=O)c2ccco2)N2CCN(C)CC2)cc1 (configuration not stated)	19%	5%	-15%	1%	1%	11%
Cc1ccc2oc(C(=O)N(C)Cc3ccon3)c(C)c2c1	u	9.2µM*	-6%	-3%	21%	-3%
CC(C)OCc1ccc(C(=O)N2CCN(CC(=O)N3CCCC3)CC2)cc1	7%	1%	-8%	1%	6%	-6%
CC1/C(=N/O)CC(c2ccccc2)NC1c1ccccc1 (configuration not stated)	-3%	-6%	0%	-1%	-3%	1%
COc1ccccc1-c1sc2cc3c(cc2c1C#Cc1cncn1C)OCO3	-27%	-4%	0%	u	-2%	12%
COc1ccc(-c2cc(-c3ccc(OC)c(OC)c3)n[nH]2)c(O)c1	u	5.8µM*	1%	u	u	x
COc1cccc(C(=O)NCC2(c3ccc(OC)c(OC)c3)CCCC2)c1	-26%	-1%	-10%	5%	-20%	7%
O=S(=O)(c1ccccc1)N1CCC(O)(CSc2ccccc2)CC1	8.2µM*	-7%	18%	27%	4%	-3%
COc1cccc(CNC(=O)c2cc3c(C)nc4ccccc4c3o2)c1	u	-13%	2%	2%	-3%	0%
Cc1nc(/N=C\c2ccc(N(C)C)cc2)sc1C	7%	1%	0%	-6%	8%	3%
CCOC(=O)/C(=C\c1cccc(O)c1)c1nc2sc(C)c(C)c2c(=O)[nH]1	u	-19%	u	2.3µM*	-27%	33%
O=C(Nc1ncc(Cc2cccc([N+](=O)[O-])c2)s1)c1ccco1	6%	18%	-1%	u	6%	-1%[11.5 µM]
CCOC(=O)c1[nH]c2cc(OC)c(OC)cc2c1NC(=O)CN1CCN(C)CC1	-10%	21µM*	x	x	-8%	4%
O=C(Nc1ncccc1O)c1ccc(Oc2ccccc2)cc1	u	9.2µM*	-1%	5%	u	u
CNC(=O)c1ccc(-c2sc3nc(N4CCOCC4)c4c(c3c2N)CCCC4)o1	u	4%	7.3µM*	u	-16%	u
COc1cccc(N=Nc2ccc3cccnc3c2O)c1	2.3µM*	16µM*	2%	28%	35µM*	-23%
Fc1ccc(Nc2nc(-c3ccncc3)nc3ccccc23)cc1	2.3µM*	0%	-7%	u	0%	7%
CCc1ccc(C(=O)/C=C/c2ccc([N+](=O)[O-])o2)cc1	u	u	9%[9.22 µM]	8.9µM*	-15%	x
